Most compounds without a hit are left out; they make up all but 10% or so of the library.
hNpr1 antagonist – antagonists of human natriuretic peptide receptor Npr1; P16066; HEK293 hNpr1 GloSensor cGMP, ANP-stimulated luminescence; Potency, µM (titrated, usually from 46.3 µM), inactives show top-dose activity change, negative = inhibition, most hits filed as inhibitors; 76,000 compounds, 1.6% hits; AID 1347048; calls by dose curve; also: nearly all actives have a fitted effect of over 60% in size
Target sequence (P16066 whole entry, looked up): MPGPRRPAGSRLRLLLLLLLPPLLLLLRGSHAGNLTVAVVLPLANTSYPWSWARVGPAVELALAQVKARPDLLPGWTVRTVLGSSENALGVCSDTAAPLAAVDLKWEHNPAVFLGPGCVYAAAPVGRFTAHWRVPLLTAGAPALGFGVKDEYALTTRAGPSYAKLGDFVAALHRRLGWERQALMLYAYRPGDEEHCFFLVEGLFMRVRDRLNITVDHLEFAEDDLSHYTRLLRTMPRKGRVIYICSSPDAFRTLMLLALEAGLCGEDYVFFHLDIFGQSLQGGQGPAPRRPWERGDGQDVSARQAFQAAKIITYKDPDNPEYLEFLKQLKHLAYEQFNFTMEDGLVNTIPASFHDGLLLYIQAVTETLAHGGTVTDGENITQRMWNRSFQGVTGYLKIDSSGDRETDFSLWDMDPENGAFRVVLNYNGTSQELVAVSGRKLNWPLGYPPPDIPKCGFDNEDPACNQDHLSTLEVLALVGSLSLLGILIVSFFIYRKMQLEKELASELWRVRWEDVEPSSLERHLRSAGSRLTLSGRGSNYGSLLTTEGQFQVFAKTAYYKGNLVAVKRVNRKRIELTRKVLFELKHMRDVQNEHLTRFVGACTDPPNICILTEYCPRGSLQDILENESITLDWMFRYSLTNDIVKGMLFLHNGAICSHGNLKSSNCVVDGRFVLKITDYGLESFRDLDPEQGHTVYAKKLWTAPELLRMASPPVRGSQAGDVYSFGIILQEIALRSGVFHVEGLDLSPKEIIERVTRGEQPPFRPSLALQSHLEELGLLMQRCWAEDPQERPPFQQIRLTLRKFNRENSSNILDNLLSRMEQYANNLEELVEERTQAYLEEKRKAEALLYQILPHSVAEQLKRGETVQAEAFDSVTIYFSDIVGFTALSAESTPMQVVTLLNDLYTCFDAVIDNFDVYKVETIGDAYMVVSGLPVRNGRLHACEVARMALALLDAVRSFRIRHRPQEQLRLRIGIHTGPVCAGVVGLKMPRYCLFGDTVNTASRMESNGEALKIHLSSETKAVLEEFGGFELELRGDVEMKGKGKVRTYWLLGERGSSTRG
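Compound pre-incubated 30 min at room temperature on GloSensor-loaded HEK293 cells stably carrying hNpr1 and the pGS-40F cGMP biosensor. Stimulation uses hNppA at 0.1 nM final; luminescence is taken at baseline and 20 min post-agonist.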
NIH3T3 tox – NIH 3T3 cell cytotoxicity; NIH 3T3 viability, CellTiter-Glo ATP luminescence, 48-72 h; 94,000 compounds, 4.3% hits; Potency, µM (doses to about 96.7 µM), without a hit: at the top dose activity change, negative = cytotoxicity, actives largely listed as inhibitors; also: nearly all actives have a fitted effect of over 55% in size
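Cytotoxicity is measured as loss of cellular ATP: NIH 3T3 cells (400/well) are exposed to compound for 48 or 72 hr at 37 °C, then CellTiter-Glo luminescence is imaged after 10 min at room temperature.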
Luciferase inh – inhibitors of firefly (Photinus pyralis) luciferase; P08659; purified P. pyralis luciferase, luminescence, biochemical; Potency, µM (series often up to 115 µM), hits mostly inhibitors; 76,000 compounds, 2.5% hits; AID 1347043; also: nearly all actives have a fitted effect of over 65% in size
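Purified P. pyralis luciferase (10nM final) in 50mM Tris acetate pH 7.5, 10mM Mg acetate, 0.01% Tween-20, 0.05% BSA with 10uM D-luciferin and 10uM ATP. Compounds titrated qHTS. Luminescence imaged on CCD.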
HEK293 tox – cytotoxic compounds in HEK 293 cells | HEK 293 viability, ATP luminescence (CellTiter-Glo), 48-72 h | Potency, µM (highest dose often 115 µM), for the others: at the top dose activity change, negative = cytotoxicity, hits mostly inhibitors | 94,000 compounds, 6.6% hits | AID 1345083; also: nearly all actives have a fitted effect of over 60% in size
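HEK 293 seeded at 250 cells/well receive compound via pintool. After 48 or 72 hr at 37 degree Celsius, 5% CO2 and 95% humidity, CellTiter-Glo is dispensed and luminescence read following 10 min at room temperature.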
GPT2 inhibitor – blocks human glutamate pyruvate transaminase 2 | Q8TD30 | Recombinant GPT2, coupled pyruvate oxidase/HRP Amplex Red fluorescence | Potency, µM (series often up to 57.7 µM), for the others: at the top dose activity change, negative = inhibition, actives largely listed as inhibitors | 100,000 compounds, 0.25% hits | AID 1671188; also: nearly all actives have a fitted effect of over 60% in size
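Recombinant GPT2 (10ng/uL) with 250uM a-KG and 2mM L-alanine, 30 min at room temperature, in HEPES pH 7.5 buffer. Pyruvate detected by pyruvate oxidase/HRP/Amplex Red fluorescence after 30 min in the dark; AOA (50uM) as positive control.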
An asterisk follows results filed as active; i = inactive; u = inconclusive; x = no result shown; ! = a repeat was not active; [ ] = remark or other dose. Unless noted, calls follow the shape of the dose curve; as a rule, active = well fitted curve in the direction sought with a large enough effect; inconclusive = small, poorly fitted or top-dose-only effect, or another doubt; inactive = no such curve, though single readings can be large; an effect the other way counts as inactive or inconclusive. % is scaled to controls: 0 for no effect and ±100 for the full control effect; potency is read from the fitted curve at half-maximal effect.

SMILES	hNpr1 antagonist	NIH3T3 tox	Luciferase inh	HEK293 tox	GPT2 inhibitor
Cc1noc(C)c1S(=O)(=O)N1CCC(Oc2ccc(-c3noc(C(C)C)n3)cc2)C1 (centres undefined)	x	-27.7%	x	20µM*	-9.8%
O=C(Nc1ccc2c(N3CCCCC3)ncnc2c1)c1ccc(F)c(F)c1	1.7%	-12.4%	i	-29.7%	-9.2%
O=c1n(-c2ccc([N+](=O)[O-])cc2)nc2n1CCN(Cc1ccc(F)cc1)C2	u	u	i	35.5µM*	-8.6%
COc1ccccc1Nc1ccnc(N2CCC(C(=O)NC(C)C)CC2)n1	x	u	x	u	3.8%[88.5 µM]
CC(C)CN1C(=O)c2cccn2CC1C(=O)N1CCN(c2ncccn2)CC1 (centres undefined)	4.6%	4.0%	i	2.3%	i
CCNc1cc(N2CCC(CCC(=O)Nc3cccc(OC)c3)CC2)ncn1	u	-14.9%	u	u	3.3%
O=C1c2c(O)ccc(O)c2C(=O)c2c(NCCNCCO)ccc(NCCNCCO)c21	x	x	x	x	10µM*!
COc1ccc(-c2cnc3[nH]cc(CC(=O)N4CCC(OC)CC4)c3c2)cc1	-13.1%[70.6 µM]	u	22.4µM*	u	i
O=C(c1ccc(F)cc1)N1CCC(C(=O)N2CCC(N3CCCC3=O)CC2)CC1	x	i	x	-6.1%	-4.3%
COc1cccc(C(=O)Nc2ccc3ncnc(N4CCCCC4)c3c2)c1	-21.7%	u	i	u	i
c1ccc(CCCN2Cc3[nH]cnc3C[C@H]2c2nc(-c3cnccn3)no2)cc1	0.7%[70.6 µM]	-33.3%[174 µM]	i	-8.6%[172 µM]	2.7%[88.5 µM]
CN1CCC2(C1)CN(Cc1ccccc1)c1ccc(C(=O)NCc3cccs3)cc12 (centres undefined)	0.0%[70.6 µM]	28.2µM*	i	44.7µM*	-27.8%[88.5 µM]
COc1ccc(CN2C[C@H]3CN(Cc4c[nH]c5ccccc45)CCN3C2=O)cc1	-4.9%[70.6 µM]	u	i	100µM*	3.0%[88.5 µM]
CC(C)C(=O)N[C@H]1C[C@@H](Cc2cc(COc3ccccc3)on2)C1(C)C	u	63.1µM*	u	39.8µM*	-6.9%[88.5 µM]
COc1ccc(-c2cc(C(=O)NC3CC3)c3cnn(C)c3n2)cc1	x	u	x	u	i
CNC(=O)c1nc2cccnc2n(-c2ccc(N(C)C)cc2)c1=O	x	-17.0%[138 µM]	x	0.7%[172 µM]	i
COc1ccc(-c2cc(C[C@@H]3CC[C@@H]4OC(=O)NC[C@H]4O3)no2)cc1	3.5%[70.6 µM]	u	u	100µM*	4.4%[88.5 µM]
Cc1ccccc1Nc1cnc2ccc(-c3cccc(CO)c3)nn12	-2.6%[70.6 µM]	u	i	79.4µM*	-2.6%[88.5 µM]
CCC(CC)C(=O)N1CCC2(CCc3nn(CCOC)c(=O)n3CC2)CC1	x	-10.5%	x	i	i
COc1ccc(C(=O)Nc2ccc3c(N4CCCCC4)ncnc3c2)cc1	0.9%	u	25.1µM*	39.8µM*	i
O=C(Nc1ccc2ncnc(N3CCCCC3)c2c1)c1ccsc1	-19.6%	25.1µM*	i	39.8µM*	u
CC1(COc2ccccc2)COc2ccc(C(=O)NCc3cnccn3)cc2N1 (centres undefined)	-1.7%[70.6 µM]	u	i	u	-10.3%[88.5 µM]
COC(=O)N1CCCC(C(=O)N2CCCC(c3nc4ccncc4[nH]3)C2)C1 (centres undefined)	x	-7.3%	x	-8.0%	4.3%
COc1ccc(C(=O)Nc2ccc(C(O)[C@H]3COCC(=O)N3CC(C)C)cc2)cc1 (some centres undefined)	-1.6%[70.6 µM]	3.2%[174 µM]	25.1µM*	u	-6.9%[88.5 µM]
Cc1ccc(-c2ncc(NC(=O)c3cc(F)ccc3F)cn2)cc1	-11.7%	2.3%	u	1.7%	-13.9%
CCc1cccc2c(C(CC(=O)NCCOC)c3ccc(OC)c(OC)c3)c[nH]c12 (centres undefined)	0.3%	-7.3%	i	-3.8%	i
COc1ccccc1-c1cccc(CN2CCCC(C(=O)N(C)C)C2)c1 (centres undefined)	x	u	x	u	-3.0%[88.5 µM]
CSCCNC(=O)C1CCCN(c2nccc(Nc3ccc(C)cc3)n2)C1 (centres undefined)	x	u	x	u	-0.4%

High-throughput results from PubChem BioAssay.
